Here are results for 53 molecules from PubChem BioAssay AID686979 (National Center for Advancing Translational Sciences (NCATS), 2013).

Hit rate of the full screen: of about 420,000 compounds, about 50,000 (12%) were called active. About 26% were inconclusive and are not listed. The call rests on the fitted dose curve; in most records, active means well fitted inhibition curve with a large enough effect; inconclusive means small, poorly fitted or top-dose-only effect; inactive means flat fitted curve, though single readings scatter. Only a selection was taken, and actives are over-represented in it overall. Where a SMILES comes first, the peptide text is derived from it. [ ]: non-standard residue; d: D form. ξ: configuration not given here. ξM = CSCCC(N)C(=O)O
On the % scale 0 is the no-effect control and ±100 the full control effect; potency means the concentration at half of the fitted maximal effect.

This experiment is described as follows: qHTS for Inhibitors of human tyrosyl-DNA phosphodiesterase 1 (TDP1): qHTS in cells in presence of CPT. Further: nearly all actives have a fitted effect of over 55% in size. Particulars: chicken DT40 Tdp1-/-;hTDP1 cells + 20 nM CPT, ATP luminescence, 48 h; series mostly up to 46.2 µM; activity change, negative = growth inhibition: at the top concentration. In short, it runs like this: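 Cell growth measured by CellTiter-Glo luminescence after a minimum 48 h, 37 C compound exposure with 20 nM CPT in Tdp1-knockout DT40 cells stably expressing hTDP1, seeded 400/well; qHTS titration format.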
Consider `CCOC(=O)C1=C(N)N2C(=O)C(C)SC2=C(C(=O)OCC)C1c1cc(OC)c(OC)c(OC)c1` (stereo not drawn), for which the “activity change, negative = growth inhibition” value was 4.66% (inactive).
The same measure, in the same setting: to `Cc1ccc(NS(=O)(=O)c2ccc3c(c2)CC(=O)N3)cc1Cl` belongs -1.76% (inactive).
Take `CCN(C(=O)COc1ccc(C(=O)c2ccccc2)cc1)c1ccccc1`: the Potency was 18.4 µM (active).
Consider `CCc1ccc(C(=O)COC(=O)c2ccco2)cc1`, for which the “activity change, negative = growth inhibition” value is -1.65% (inactive).
Regarding `COc1ccc(N(CC(=O)N2CCOCC2)S(=O)(=O)c2ccccc2)cc1Cl`, the “activity change, negative = growth inhibition” value is 1.17% (inactive).
Still for that read-out and setting: to `COc1ccc(CNC(=O)COc2cccnc2[N+](=O)[O-])cc1` belongs -4.32% (inactive).
With `O=C(Nc1ccc(NC(=O)c2ccco2)c(Cl)c1)c1cccc([N+](=O)[O-])c1`, the “activity change, negative = growth inhibition” value is -7.2% (inactive).
On the same count and under the same terms, the figure for `CCOC(=O)N1CCN(C(=O)C(C)NC(=O)c2ccco2)CC1` (stereo not drawn) is -11.1% (inactive).
As to `Cc1cccc(N2O[C@H]3C=CC2CCCC3)n1`, the “activity change, negative = growth inhibition” value is 2.68% (inactive).
The same measure, in the same setting: the figure for `O=C(CCc1ccccc1)Nc1ccc(NC(=O)C2CCCCC2)nc1` is -19.2% (inactive).
Regarding `O=C(CSc1nnc(N2CCOCC2)n1-c1cccc(F)c1)N1CCN(c2ccccn2)CC1`, the “activity change, negative = growth inhibition” value was 1.76% (inactive).
Still for that read-out and setting: to `CC1(C)CN(CCc2ccccc2)C(=O)[C@H]1CC(=O)Nc1ccc(Br)cc1` belongs -10.9% (inactive); to `Cc1nnc(C(=O)NC(C)(C)c2nc(C(=O)NCc3ccc(F)cc3)c(O)c(=O)n2C)o1`, -17.6% (inactive).
In the case of `Cc1ccc2c(Cl)c(C(=O)Nc3nn[nH]n3)sc2c1`, the “activity change, negative = growth inhibition” value is -18.1% (inactive).
Still for that read-out and setting: the figure for `Cc1cccc(C)c1NC(=O)CNC(=O)c1c(C)nn(-c2ccccc2)c1C` is -8.65% (inactive); for `COc1ccc(CC(=O)NCc2nnc(SCC(=O)Nc3nccs3)n2C)cc1` it is -10.1% (inactive); for `O=C(CCCn1c(=O)c2sccc2n(CC(=O)NCC2CCCO2)c1=O)NCc1ccco1` (stereo not drawn) it is 2.51% (inactive).
As to `Cc1ccc(Cl)c(NC(=O)CN(C)CC(=O)Nc2ccc(F)c(F)c2F)c1Cl`, the “activity change, negative = growth inhibition” value is -27.2% (inactive).
For the molecule `CCCCNC(=O)C[C@@H]1C[C@@]2(C(=O)OCC)CCC=C2N(Cc2ccco2)C1=O`, the “activity change, negative = growth inhibition” value was -11.1% (inactive).
In the case of `COc1ccccc1-n1c(SCC(=O)Nc2ccc(Cl)cc2)nc(O)c(Cc2ccccc2)c1=O`, the “activity change, negative = growth inhibition” value is -21.9% (inactive).
As to `CCOC(=O)c1c(C)oc2ccc(N(C(=O)c3ccncc3)S(=O)(=O)c3ccc(CC)cc3)cc12`, the Potency is 5.8 µM (active).
Regarding `Brc1ccc(CN2CC[C@H]3C=CCc4cccc(c43)C2)cc1`, the Potency was 14.1 µM (active).
As to `O=C1N/C(=C/c2cccs2)C(=O)N1Cc1ccc(F)cc1`, the “activity change, negative = growth inhibition” value was -8.67% (inactive).
Regarding `COC(=O)CNC(=O)C(CCSC)NC(C)=O` (stereo not drawn) (Ac-[ξM]-Gly-OMe), the “activity change, negative = growth inhibition” value is 3.75% (inactive).
The same measure, in the same setting: to `CNC(=O)c1ccc(NC(=O)c2cccc(C(F)(F)F)c2)cc1` belongs 11.5% (inactive).
On the same count and under the same terms, the figure for `COc1ccc(N)cc1NC(=O)CN1CCOCC1` is -5.1% (inactive).
As to `CCOc1ccc(-n2c(SCC(=O)NCc3ccccc3)nc3n[nH]c(C)c3c2=N)cc1`, the Potency was 9.2 µM (active).
As for `CCN1C[C@@H]2[C@@H]3C(=O)N(C)C(=O)[C@@H]3[C@](C)(C1=O)N2C(=O)c1ccccc1`, the “activity change, negative = growth inhibition” value is -2.52% (inactive).
Take `O=C1[C@H]2[C@@H](c3ccc(C(F)(F)F)cc3)N[C@]3(CCCN(Cc4ccc(Cl)cc4)C3=O)[C@H]2C(=O)N1Cc1ccccc1`: the Potency is 16.4 µM (active).
Take `Cc1c(Cl)c([N+](=O)[O-])nn1Cc1ccc(C(=O)N/N=C\c2cc(Cl)ccc2O)o1`: the Potency is 3.66 µM (active).
Regarding `CC1(C(=O)NS(=O)(=O)c2ccc3ccccc3c2)CCN1C(=O)C1(c2ccc(Cl)cc2)CCC1` (stereo not drawn), the “activity change, negative = growth inhibition” value was -24.2% (inactive).
As for `COc1cc(OC)c(NC(=O)c2nc(-c3ccncc3)no2)cc1Cl`, the “activity change, negative = growth inhibition” value was -17.3% (inactive).
In the case of `COc1cccc(C(=O)NCC(=O)OCc2cc(=O)n3ccsc3n2)c1`, the “activity change, negative = growth inhibition” value was -6.31% (inactive).
Consider `C=C(C)COc1ccc(-c2n[nH]c(C)c2-c2ccccc2)c(O)c1`, for which the Potency was 14.6 µM (active).
Still for that read-out and setting: to `Cc1oc2ccc(O)c(CN3CCOCC3)c2c1C(=O)Nc1cccc(Cl)c1C` belongs 11.6 µM (active).
`CN1CCN(c2ncc3c(n2)CC(c2ccccc2F)CC3=O)CC1` (stereo not drawn): the “activity change, negative = growth inhibition” value was -27.4% (inactive).
Still for that read-out and setting: to `Cc1cnc(CNc2ncncc2-c2ccccc2Cl)cn1` belongs -18.5% (inactive).
The same measure, in the same setting: the figure for `COC(=O)C1=C(C(=O)OC)[C@@H]2N(C)c3ccccc3[C@@]23C[C@@H](C(=O)OC)N(C(=O)c2ccco2)C3=N1` is 2.69% (inactive).
Consider `CCO[C@H]1OC(C(=O)NCc2ccccc2)=C[C@@H](c2coc3ccccc3c2=O)[C@@H]1CCCO`, for which the Potency was 23.1 µM (active).
On to `CC(C)(C)NC(=O)C(CCc1ccccc1)n1c(=O)c(-c2ccccc2)nc2ccccc21` (stereo not drawn), for which the Potency is 5.17 µM (active).
Consider `CN(C)c1cccc(C(=O)N2CCC(n3nccc3NC(=O)C3CCOC3)CC2)c1` (stereo not drawn), for which the “activity change, negative = growth inhibition” value was 5.19% (inactive).
As for `CC(C)C1C2=C(CC(C)(C)CC2=O)ON1c1ccccc1` (stereo not drawn), the Potency is 25.9 µM (active).
As to `COc1ccccc1C(CNC(=O)c1ccc(C)c(S(=O)(=O)N2CCCCC2)c1)N(C)C` (stereo not drawn), the “activity change, negative = growth inhibition” value is -24.5% (inactive).
As to `O=C(CC1Oc2ccccc2NC1=O)NCc1ccc(F)cc1` (stereo not drawn), the “activity change, negative = growth inhibition” value is -23.2% (inactive).
In the case of `Cc1ccccc1NC(=O)Cn1c(=O)n(Cc2ccco2)c(=O)c2ccc(C(=O)NC3CCCC3)cc21`, the “activity change, negative = growth inhibition” value was -7.3% (inactive).
For the molecule `CCNC(=S)N(CCN(CC)CC)Cc1cc2cc3c(cc2[nH]c1=O)OCO3`, the “activity change, negative = growth inhibition” value is -19.8% (inactive).
In the case of `COc1ccc(-c2cc(=O)oc3cc(OCC(=O)N[C@@H](Cc4c[nH]c5ccccc45)C(=O)O)ccc23)cc1`, the “activity change, negative = growth inhibition” value is 16.5% (inactive).
On the same count and under the same terms, the figure for `Cc1c(C(=O)NC(C)C2CC3CCC2C3)cccc1[N+](=O)[O-]` (stereo not drawn) is -8.19% (inactive).
As for `CCOC(=O)C1CCN(Cc2ccc(-c3ccccc3)cc2)CC1`, the “activity change, negative = growth inhibition” value is 6.78% (inactive).
On the same count and under the same terms, the figure for `COC(=O)c1sc(N2CCN(Cc3ccccc3)CC2)nc1N` is 1.92% (inactive); for `COc1ccc(-c2[nH]ncc2CN(C)Cc2c(C)n[nH]c2C)c(OC)c1` it is 2.49% (inactive).
With `COc1ccccc1CNC(=O)Cn1nc(C)c2nn(-c3ccc(Cl)cc3)c(C)c2c1=O`, the Potency is 20.6 µM (active).
For `N#Cc1ccc(Oc2ccc(C(F)(F)F)cc2NC(=O)c2ccc(F)cc2)cc1`, the “activity change, negative = growth inhibition” value was -18.8% (inactive).
